Assay outcomes deposited in PubChem BioAssay by National Center for Advancing Translational Sciences (NCATS).
An excerpt weighted towards active compounds, which were near 8.3% of everything screened.
FBPA Giardia inh = qHTS Assay for Inhibitors of Fructose-1,6-bisphosphate Aldolase from Giardia Lamblia; A8B2U2; purified Giardia FBPA; Potency, µM (top dose mostly 59.6 µM), hits mostly inhibitors; actives 0.71% (n = 290,000); further: nearly all actives have a fitted effect of over 55% in size
Target sequence (A8B2U2 whole entry, looked up): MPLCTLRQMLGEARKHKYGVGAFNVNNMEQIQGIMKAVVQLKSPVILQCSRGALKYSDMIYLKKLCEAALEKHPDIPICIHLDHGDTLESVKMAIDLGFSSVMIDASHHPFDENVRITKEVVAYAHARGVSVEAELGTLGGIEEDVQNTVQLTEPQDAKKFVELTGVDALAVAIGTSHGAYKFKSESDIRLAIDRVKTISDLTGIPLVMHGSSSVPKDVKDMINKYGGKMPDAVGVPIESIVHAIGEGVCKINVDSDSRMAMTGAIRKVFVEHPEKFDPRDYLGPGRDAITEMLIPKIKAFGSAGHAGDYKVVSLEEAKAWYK
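40 nM FBPA preincubated 10 min at RT with compound (up to 57.5 uM final), then substrate plus GAPDH/TPI/NAD/arsenate coupling and diaphorase/resazurin added. Fluorescence read after 20 min at RT, 525/598 nm.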
HCV inh = qHTS Assay for Inhibitors of Hepatitis C Virus (HCV). Huh7.5.1 HCVcc-Cre infection, luciferase reporter, 44 h. Potency, µM (series often up to 41.8 µM), actives largely listed as inhibitors. actives 3.4% (n = 340,000). AID 651820, 2012
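A cell-based infection assay in which seeded cells (1,000 per well) receive test compound after 4 h, are inoculated with HCVcc-Cre at approximately 0.5 moi, and are incubated 44 h before luminescence detection.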
Marburg entry inh = qHTS for inhibitors of binding or entry into cells for Marburg Virus. Potency, µM (top dose mostly 37.8 µM), actives largely listed as inhibitors. Marburg virus pseudotyped entry inhibition, cell reporter. actives 1.8% (n = 300,000). AID 540276, 2011; calls by dose curve; tested in HEK293 cells
HCMV inh = qHTS Assay for inhibitors of the human cytomegalovirus (HCMV) | actives 4.5% (n = 410,000) | AID 1259415, 2018 | activity change, negative = inhibition, % at 57.5 µM | HFF cells, HCMV-luciferase reporter, 72 h; stronger effect = lower value; in the data active means activity change below about -60%; inconclusive means no clear call, values can overlap the other calls; inactive means above about -39%
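Inhibition of viral replication was scored as loss of reporter luminescence in HFFs infected with HCMV-luciferase (MOI 1 PFU/cell) for 72 h; compounds tested at 2 doses, normalized to buffer and Salinomycin controls.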
FMDV inh = High Throughput Screening for Foot and Mouth Disease Virus Antivirals; FMDV antiviral cell-based qHTS; Potency, µM (highest dose often 57.9 µM), hits mostly inhibitors; actives 1.2% (n = 410,000); calls by dose curve; tested in HEK293T cells; further: read-out not given here; nearly all actives have a fitted effect of over 45% in size
LASV entry inh = qHTS for Inhibitors of binding or entry into cells for Lassa Virus; actives 1.2% (n = 300,000); Potency, µM (doses to about 37.9 µM), hits mostly inhibitors; Lassa virus pseudotype entry inhibition, cell reporter; calls by dose curve; tested in HEK293 cells; further: nearly all actives have a fitted effect of over 50% in size
Hits are given with their value; 0 = inactive; ? = inconclusive; - = no result shown; ! = not confirmed by another sample; [ ] = dose if it differs, or a comment. Unless noted, the call rests on the fitted dose curve; in most records, active means well fitted curve in the direction sought with a large enough effect; inconclusive means small, poorly fitted or top-dose-only effect, or another doubt; inactive means no such curve, though single readings can be large; an effect the other way counts as inactive or inconclusive.

SMILES | FBPA Giardia inh | HCV inh | Marburg entry inh | HCMV inh | FMDV inh | LASV entry inh
CCC1CN(S(=O)(=O)c2cc(-c3onc(C)c3C)ccc2C)c2cc(Cl)ccc2O1 (centres undefined) | - | - | - | -67 | 0 | 0
Cc1[nH]c2ccc(C(=O)OC(C)C(=O)NC3CCCCC3C)cc2c1C (centres undefined) | - | 22.4µM | - | 0 | 0 | -
COC(=O)C1CCCCN1Cc1ccc2c(c1)CN(C(=O)c1csc(-c3cccs3)n1)CCO2 (centres undefined) | - | - | - | - | 0 | -
Cc1c(F)cccc1NC(=O)C1CCCN1S(=O)(=O)c1ccc(F)cc1 (centres undefined) | - | - | 0 | 0 | ? | 0
COc1cc(/C=C/C(=O)OCC(=O)N2CCCc3ccccc32)ccc1OCC#N | - | ? | - | 0 | 0 | -
CC(C)(C)c1ccc(OCC(O)CN2CCc3ccccc3C2)cc1 (centres undefined) | - | ? | - | -63 | 0 | -
CC(C)[C@H](N)C(=O)N[C@@H](CCC(N)=O)C(=O)NCC(=O)N[C@@H](CCC(=O)O)C(=O)N[C@@H](CCC(=O)O)C(=O)N[C@@H](CO)C(=O)N[C@@H](CC(N)=O)C(=O)N[C@@H](CC(=O)O)C(=O)N[C@@H](CCCCN)C(=O)O | 0 | - | - | - | - | -
CCC(Oc1ccccc1)C(=O)Nc1ccccc1C(=O)N1CCCCC1 (centres undefined) | - | - | 11µM | 0 | ? | ?
COc1cccc2cc(C(=O)OCC(=O)NC3CCCC(C)C3C)c(=O)oc12 (centres undefined) | - | ? | ? | -60.6 | 0 | 0
CC(=O)Nc1cc(NC(C)=O)cc(-c2nc3ccccc3[nH]2)c1 | 0 | 0 | 0 | -108! | 40µM | 0
COC(=O)C1=C(C)N(Cc2cccc(C(F)(F)F)c2)C(=NCc2ccc(C(F)(F)F)cc2)NC1c1ccc(C(F)(F)F)cc1 (centres undefined) | - | - | - | -101 | - | -
NC(=O)CC[C@H](NC(=O)c1ccc(F)cc1)C(=O)N1CCN(Cc2ccc3c(c2)OCO3)CC1 | - | 0 | 0 | -70.4 | 0 | 0
Cc1nc2c3cc(F)ccc3n(CCN3CCCCC3)c2s1 | 0 | 0 | 7.08µM | 0 | 0 | 0
CN1CCN(C(=O)C2CCN(S(=O)(=O)c3cnc[nH]3)CC2)CC1 | 0 | 0 | 0 | 0 | 0 | 0
COc1ccc(OC)c(NC(=O)c2cn3c4c(ccc(Cl)c4c2=O)OC(C)C3)c1 (centres undefined) | - | - | - | 0 | 0 | 0
Cc1cc2c(n1-c1ccc(C(=O)NCc3ccc(OC(C)C)cc3)cc1)CCCC2 | - | - | - | -98.6 | 0 | ?
COc1ccccc1NC(=O)C1=C(C)Nc2c(C(=O)Nc3ccc(F)cc3)cnn2C1c1cccc([N+](=O)[O-])c1 (centres undefined) | - | - | - | 0 | 0 | 0
Cc1ccccc1OCC(O)CN(Cc1ccccc1O)C1CCCCC1 (centres undefined) | 0 | 0 | 11µM | ? | 0 | 0
Nc1ncnc(Sc2ccc(Cl)cc2)c1[N+](=O)[O-] | 0 | 0 | ? | 0 | ? | ?
O=[N+]([O-])c1ccc(N2CCOCC2)cc1O | 0 | 0 | 0 | 0 | 0 | 0
COc1ccc(/C=N/n2cnnc2SCc2ccccc2)cc1 | 0 | 0 | 0 | 0 | 0 | ?
CCn1nc(-c2ccccc2)c(-c2ccccc2)c(C(=O)Nc2nc(C)c(C(C)=O)s2)c1=O | - | - | 0 | 0 | 0 | 0
COc1ccc(N2C(=O)CC(Cc3ccccc3)C2=O)cc1 (centres undefined) | 0 | 0 | 0 | 0 | 0 | 0
CCOC(=O)N/N=C1/C[C@@H](O)[C@@H](O)[C@@H]2[C@@H]3C(=O)N(c4cccc(Oc5ccccc5)c4)C(=O)[C@H]3CC[C@H]12 | 0[12.9 µM] | - | ? | - | - | -
S=C(Nc1ccc(Oc2ccccc2)cc1)N1CCOCC1 | 0 | 0 | 0 | 0 | 0 | 0
SMILES | FBPA Giardia inh | HCV inh | Marburg entry inh | HCMV inh | FMDV inh | LASV entry inh
COC(=O)C1=C(C)N(Cc2ccccc2)C(=NCc2ccc3c(c2)OCO3)N[C@H]1c1ccccc1 | 0 | ? | - | 0 | 0 | -
CCN(CC)S(=O)(=O)c1ccc2c(c1)nc(CCC(=O)Nc1ccc3c(c1)OCO3)n2CC | 0 | 0 | ? | -68.1 | 0 | 0
CS(=O)(=O)c1nc2ccccc2n1Cc1ccccc1 | 0 | 0 | 0 | -67 | 0 | 0
CCc1ccc(NC(=O)C2CCN(S(=O)(=O)c3cccs3)CC2)cc1 | 0 | 4.47µM | 0 | -64.6 | ? | ?
Cc1sc(NC(=O)c2sc3nc4c(C)cccc4cc3c2N)c(C#N)c1C | ? | ? | ? | 0 | 0 | 0
Cc1sc2ncnc(N3CCOCC3)c2c1C | 0 | 0 | 0 | -66 | ? | 0
CCOC(=O)c1cccc(Nc2cc(C)nc(C)n2)c1 | - | - | 0 | 0 | ? | 0
CC(C)(C)c1ccc(OCCCNC2CCCC2)cc1 | ? | ? | 6.3µM | 0 | 0 | ?
Cc1nn2cc(-c3ccc(OC(C)C)cc3)nc2s1 | - | - | ? | 0 | 0 | ?
CC(=O)Nc1nonc1-c1nnc(SCc2ccccc2F)n1C | - | - | 0 | 0 | 0 | 0
CC(=O)OC[C@@H]1O[C@H](CCO/N=C\[C@@H](C)[C@H](OCc2ccccc2)C(C)C)C=C[C@@H]1OC(C)=O | 0[12.9 µM] | - | ? | - | - | -
CC1=CC(=O)c2c(O)cccc2C1=O | ? | - | - | - | 8.91µM | -
O=C(CSc1ccc(F)cc1)Nc1ccccc1Br | 0 | 0 | 0 | -61.4 | 0 | 0
N#Cc1c(NC(=O)c2ccccc2)sc2c1CCCCC2 | 0 | ? | ? | 0 | 0 | ?
COc1ccccc1/C=C1\SC(=S)N(CCC(=O)NCCc2ccc(O)cc2)C1=O | - | ? | ? | -75 | 0 | ?
Cc1cc(C)n(CC(O)COc2ccc(Cl)cc2Cl)n1 (centres undefined) | 0 | 0 | 0 | 0 | 0 | 0
COc1ccc(C[C@@H]2OC3(C=CC(=O)C=C3)O[C@H]2Cc2ccc(OC)cc2)cc1 | - | 3.98µM | 2.51µM | - | 14.1µM | ?
